Laboratory results from PubChem BioAssay AID1159580 (chemical genetic matrix, 2015).
The whole screen tested about 5,500 compounds, of which about 2,000 (36%) were called active. Another 18% or so got no clear call; they are omitted. Rule as the data show it: active = normalized growth mostly below about 0.91 (no sharp cut-off); inconclusive = no clear call, values can overlap the other calls; inactive = mostly above about 0.92. Some of the results follow.

Assay: chemical genetic growth profiling, strain panel (AID 1159580);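 also: tested at 20 µM; growth read once vehicle control cultures reached saturation at 30 °C; 1 = growth at the plate median or of vehicle wells; lower values mean less growth of the strain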
Conditions: growth OD

Measured: normalized growth

CC1C[C@H]2CC(=O)[C@H]3CCCN4CCC[C@H]2[C@]34C1 (stereo partly specified)
inactive: S. cerevisiae deletion strains, locus YAL021C, strain ccr4, active compounds read low 1.01 | S. cerevisiae deletion strains, locus YAL026C, strain drs2, active compounds read low 1.01 | S. cerevisiae deletion strains, locus YAL030W, strain snc1, active compounds read low 1 | S. cerevisiae deletion strains, locus YBL061C, strain skt5, active compounds read low 1.01 | S. cerevisiae deletion strains, locus YBR009C, strain hhf1, active compounds read low 1 | S. cerevisiae deletion strains, locus YBR021W, strain FUR4, active compounds read low 0.996 | S. cerevisiae deletion strains, locus YBR023C, strain chs3, active compounds read low 1.02 | S. cerevisiae deletion strains, locus YBR171W, strain sec66, active compounds read low 0.996 | S. cerevisiae deletion strains, locus YBR229C, strain ROT2, active compounds read low 1 | S. cerevisiae deletion strains, locus YBR231C, strain swc5, active compounds read low 0.993 | S. cerevisiae deletion strains, locus YBR279W, strain paf1, active compounds read low 1.02 | S. cerevisiae deletion strains, locus YCL011C, strain gbp2, active compounds read low 1.02 | S. cerevisiae deletion strains, locus YCL016C, strain dcc1, active compounds read low 1.02 | S. cerevisiae deletion strains, locus YCL029C, strain bik1, active compounds read low 1.02 | S. cerevisiae deletion strains, locus YCL061C, strain MRC1, active compounds read low 1.01 | S. cerevisiae deletion strains, locus YCL069W, strain vba3, active compounds read low 1.01 | S. cerevisiae deletion strains, locus YCR088W, strain abp1, active compounds read low 1.01 | S. cerevisiae deletion strains, locus YDL005C, strain med2, active compounds read low 1.01 | S. cerevisiae deletion strains, locus YDL035C, strain GPR1, active compounds read low 1.03 | S. cerevisiae deletion strains, locus YDL040C, strain nat1, active compounds read low 1.01 | S. cerevisiae deletion strains, locus YDL074C, strain BRE1, active compounds read low 1.03 | S. cerevisiae deletion strains, locus YDL101C, strain DUN1, active compounds read low 1.02 | S. cerevisiae deletion strains, locus YDL134C, strain PPH21, active compounds read low 1.01 | S. cerevisiae deletion strains, locus YDL185W, strain tfp1, active compounds read low 1.02 | S. cerevisiae deletion strains, locus YDL192W, strain arf1, active compounds read low 1.02 | S. cerevisiae deletion strains, locus YDR001C, strain nth1, active compounds read low 1.01 | S. cerevisiae deletion strains, locus YDR069C, strain doa4, active compounds read low 1.02 | S. cerevisiae deletion strains, locus YDR101C, strain arx1, active compounds read low 1.03 | S. cerevisiae deletion strains, locus YDR137W, strain rgp1, active compounds read low 1.03 | S. cerevisiae deletion strains, locus YDR150W, strain NUM1, active compounds read low 1 | S. cerevisiae deletion strains, locus YDR159W, strain sac3, active compounds read low 1 | S. cerevisiae deletion strains, locus YDR162C, strain NBP2, active compounds read low 1.03 | S. cerevisiae deletion strains, locus YDR195W, strain ref2 0.993 | S. cerevisiae deletion strains, locus YDR297W, strain sur2, active compounds read low 1 | S. cerevisiae deletion strains, locus YDR318W, strain mcm21, active compounds read low 1.02 | S. cerevisiae deletion strains, locus YDR334W, strain swr1, active compounds read low 1 | S. cerevisiae deletion strains, locus YDR335W, strain msn5, active compounds read low 1.01 | S. cerevisiae deletion strains, locus YDR388W, active compounds read low 1.01 | S. cerevisiae deletion strains, locus YDR392W, strain spt3, active compounds read low 0.954 | S. cerevisiae deletion strains, locus YDR502C, strain sam2, active compounds read low 1.01 | S. cerevisiae deletion strains, locus YEL003W, strain gim4, active compounds read low 1.01 | S. cerevisiae deletion strains, locus YEL037C, strain rad23, active compounds read low 1.01 | S. cerevisiae deletion strains, locus YEL061C, strain CIN8 (second series), active compounds read low 1.01 | S. cerevisiae deletion strains, locus YEL061C, strain CIN8, active compounds read low 1.01 | S. cerevisiae deletion strains, locus YER015W, strain faa2, active compounds read low 1.02 | S. cerevisiae deletion strains, locus YER016W, strain bim1, active compounds read low 1.01 | S. cerevisiae deletion strains, locus YER110C, active compounds read low 1.02 | S. cerevisiae deletion strains, locus YER111C, strain swi4, active compounds read low 1 | S. cerevisiae deletion strains, locus YER155C, strain BEM2 (second series), active compounds read low 1.04 | S. cerevisiae deletion strains, locus YER155C, strain BEM2, active compounds read low 0.989 | S. cerevisiae deletion strains, locus YER167W, strain BCK2, active compounds read low 1.01 | S. cerevisiae deletion strains, locus YFR010W, strain ubp6, active compounds read low 1.01 | S. cerevisiae deletion strains, locus YGL078C, strain dbp3, active compounds read low 1.01 | S. cerevisiae deletion strains, locus YGL086W, strain mad1, active compounds read low 1.02 | S. cerevisiae deletion strains, locus YGL167C, strain pmr1, active compounds read low 1.01 | S. cerevisiae deletion strains, locus YGL173C, strain kem1, active compounds read low 1.01 | S. cerevisiae deletion strains, locus YGL227W, strain vid30, active compounds read low 1.01 | S. cerevisiae deletion strains, locus YGL240W, strain doc1, active compounds read low 0.996 | S. cerevisiae deletion strains, locus YGL248W, strain PDE1, active compounds read low 1.01 | S. cerevisiae deletion strains, locus YGL253W, strain hxk2, active compounds read low 1 | S. cerevisiae deletion strains, locus YGR135W, strain pre9, active compounds read low 1.01 | S. cerevisiae deletion strains, locus YGR252W, strain gcn5, active compounds read low 0.999 | S. cerevisiae deletion strains, locus YHR013C, strain ard1, active compounds read low 1.02 | S. cerevisiae deletion strains, locus YHR027C, strain rpn1, active compounds read low 1 | S. cerevisiae deletion strains, locus YHR030C, strain SLT2, active compounds read low 1 | S. cerevisiae deletion strains, locus YHR079C, strain IRE1 (second series), active compounds read low 1.01 | S. cerevisiae deletion strains, locus YHR094C, strain hxt1, active compounds read low 1.02 | S. cerevisiae deletion strains, locus YHR129C, strain ARP1, active compounds read low 1.01 | S. cerevisiae deletion strains, locus YHR142W, strain chs7, active compounds read low 1.02 | S. cerevisiae deletion strains, locus YHR200W, strain rpn10, active compounds read low 1.02 | S. cerevisiae deletion strains, locus YIL066C, strain RNR3, active compounds read low 1.01 | S. cerevisiae deletion strains, locus YIL073C, strain SPO22, active compounds read low 1.06 | S. cerevisiae deletion strains, locus YIL125W, strain kgd1, active compounds read low 1.02 | S. cerevisiae deletion strains, locus YIR030C, strain dcg1, active compounds read low 1.02 | S. cerevisiae deletion strains, locus YJL092W, strain hpr5, active compounds read low 1.01 | S. cerevisiae deletion strains, locus YJL095W, strain BCK1 (second series), active compounds read low 1.01 | S. cerevisiae deletion strains, locus YJL095W, strain BCK1, active compounds read low 1.04 | S. cerevisiae deletion strains, locus YJL115W, strain asf1, active compounds read low 1.01 | S. cerevisiae deletion strains, locus YJL129C, strain trk1, active compounds read low 1.02 | S. cerevisiae deletion strains, locus YJL134W, strain LCB3, active compounds read low 0.994 | S. cerevisiae deletion strains, locus YJL154C, strain vps35, active compounds read low 1.02 | S. cerevisiae deletion strains, locus YJL164C, strain tpk1, active compounds read low 1.01 | S. cerevisiae deletion strains, locus YJL166W, strain qcr8, active compounds read low 1.01 | S. cerevisiae deletion strains, locus YJL168C, strain set2, active compounds read low 1.01 | S. cerevisiae deletion strains, locus YJL187C, strain SWE1 (second series), active compounds read low 1.03 | S. cerevisiae deletion strains, locus YJL187C, strain SWE1, active compounds read low 1 | S. cerevisiae deletion strains, locus YJR043C, strain POL32, active compounds read low 1 | S. cerevisiae deletion strains, locus YKL009W, strain mrt4, active compounds read low 1.03 | S. cerevisiae deletion strains, locus YKL068W, active compounds read low 1.01 | S. cerevisiae deletion strains, locus YKL085W, strain MDH1 (second series), active compounds read low 1 | S. cerevisiae deletion strains, locus YKL085W, strain MDH1, active compounds read low 1 | S. cerevisiae deletion strains, locus YKL160W, strain elf1, active compounds read low 1.02 | S. cerevisiae deletion strains, locus YKL190W, strain CNB1, active compounds read low 0.989 | S. cerevisiae deletion strains, locus YKR001C, strain vps1, active compounds read low 1.02 | S. cerevisiae deletion strains, locus YKR026C, strain gcn3, active compounds read low 1.01 | S. cerevisiae deletion strains, locus YKR091W, strain srl3, active compounds read low 1.02 | S. cerevisiae deletion strains, locus YLL001W, strain dnm1, active compounds read low 1.01 | S. cerevisiae deletion strains, locus YLL026W, active compounds read low 1 | S. cerevisiae deletion strains, locus YLL041C, strain sdh2, active compounds read low 1.01 | S. cerevisiae deletion strains, locus YLR027C, strain aat2, active compounds read low 1.01 | S. cerevisiae deletion strains, locus YLR039C, strain RIC1, active compounds read low 1.04 | S. cerevisiae deletion strains, locus YLR058C, strain SHM2, active compounds read low 1.02 | S. cerevisiae deletion strains, locus YLR102C, strain apc9, active compounds read low 1.02 | S. cerevisiae deletion strains, locus YLR221C, strain rsa3, active compounds read low 1.02 | S. cerevisiae deletion strains, locus YLR258W, strain gsy2, active compounds read low 1.03 | S. cerevisiae deletion strains, locus YLR262C, strain YPT6 (second series), active compounds read low 1.01 | S. cerevisiae deletion strains, locus YLR262C, strain YPT6, active compounds read low 1.12 | S. cerevisiae deletion strains, locus YLR268W, strain sec22, active compounds read low 1.04 | S. cerevisiae deletion strains, locus YLR320W, strain mms22, active compounds read low 1.02 | S. cerevisiae deletion strains, locus YLR330W, strain CHS5, active compounds read low 1 | S. cerevisiae deletion strains, locus YLR342W, strain FKS1 (second series), active compounds read low 0.993 | S. cerevisiae deletion strains, locus YLR342W, strain FKS1, active compounds read low 1.02 | S. cerevisiae deletion strains, locus YLR357W, strain rsc2, active compounds read low 0.995 | S. cerevisiae deletion strains, locus YLR370C, strain arc18, active compounds read low 1.02 | S. cerevisiae deletion strains, locus YLR371W, strain rom2, active compounds read low 1.02 | S. cerevisiae deletion strains, locus YLR384C, strain iki3, active compounds read low 1.02 | S. cerevisiae deletion strains, locus YLR418C, strain cdc73, active compounds read low 1.02 | S. cerevisiae deletion strains, locus YML016C, strain PPZ1, active compounds read low 1.01 | S. cerevisiae deletion strains, locus YML032C, strain rad52, active compounds read low 1.01 | S. cerevisiae deletion strains, locus YML120C, strain ndi1, active compounds read low 1.01 | S. cerevisiae deletion strains, locus YML124C, strain tub3, active compounds read low 1.01 | S. cerevisiae deletion strains, locus YMR058W, strain fet3, active compounds read low 1.01 | S. cerevisiae deletion strains, locus YMR078C, strain ctf18, active compounds read low 1.03 | S. cerevisiae deletion strains, locus YMR125W, strain sto1, active compounds read low 1.01 | S. cerevisiae deletion strains, locus YMR129W, active compounds read low 1.01 | S. cerevisiae deletion strains, locus YMR205C, strain PFK2, active compounds read low 1.02 | S. cerevisiae deletion strains, locus YMR223W, strain ubp8, active compounds read low 1.02 | S. cerevisiae deletion strains, locus YMR231W, strain pep5, active compounds read low 1 | S. cerevisiae deletion strains, locus YMR307W, strain GAS1, active compounds read low 1.01 | S. cerevisiae deletion strains, locus YNL067W, strain RPL9B, active compounds read low 1.03 | S. cerevisiae deletion strains, locus YNL071W, strain lat1, active compounds read low 1.02 | S. cerevisiae deletion strains, locus YNL128W, strain TEP1, active compounds read low 1.03 | S. cerevisiae deletion strains, locus YNL153C, strain GIM3, active compounds read low 1.01 | S. cerevisiae deletion strains, locus YNL209W, strain ssb2, active compounds read low 1.01 | S. cerevisiae deletion strains, locus YNL233W, strain BNI4, active compounds read low 1.03 | S. cerevisiae deletion strains, locus YNL248C, strain rpa49, active compounds read low 0.998 | S. cerevisiae deletion strains, locus YNL250W, strain rad50, active compounds read low 1.05 | S. cerevisiae deletion strains, locus YNL271C, strain bni1, active compounds read low 1.03 | S. cerevisiae deletion strains, locus YNL298W, strain CLA4, active compounds read low 1.01 | S. cerevisiae deletion strains, locus YNL307C, strain MCK1, active compounds read low 1.04 | S. cerevisiae deletion strains, locus YNL322C, strain KRE1 (second series), active compounds read low 1 | S. cerevisiae deletion strains, locus YNL322C, strain KRE1, active compounds read low 1 | S. cerevisiae deletion strains, locus YNR049C, strain mso1, active compounds read low 1.03 | S. cerevisiae deletion strains, locus YNR052C, strain pop2, active compounds read low 1.02 | S. cerevisiae deletion strains, locus YOL012C, strain htz1 1.55 | S. cerevisiae deletion strains, locus YOL147C, strain pex11, active compounds read low 1.02 | S. cerevisiae deletion strains, locus YOR001W, strain rrp6, active compounds read low 1.02 | S. cerevisiae deletion strains, locus YOR061W, strain CKA2, active compounds read low 1.01 | S. cerevisiae deletion strains, locus YOR069W, strain VPS5, active compounds read low 1.01 | S. cerevisiae deletion strains, locus YOR070C, strain gyp1, active compounds read low 1.03 | S. cerevisiae deletion strains, locus YOR080W, strain dia2, active compounds read low 1 | S. cerevisiae deletion strains, locus YOR083W, strain WHI5, active compounds read low 1.02 | S. cerevisiae deletion strains, locus YOR106W, strain vam3, active compounds read low 1.02 | S. cerevisiae deletion strains, locus YOR136W, strain idh2, active compounds read low 1.03 | S. cerevisiae deletion strains, locus YOR144C, strain elg1, active compounds read low 1 | S. cerevisiae deletion strains, locus YOR184W, strain ser1, active compounds read low 1.01 | S. cerevisiae deletion strains, locus YOR265W, strain rbl2, active compounds read low 1 | S. cerevisiae deletion strains, locus YOR270C, strain vph1, active compounds read low 1.05 | S. cerevisiae deletion strains, locus YOR290C, strain snf2, active compounds read low 1.01 | S. cerevisiae deletion strains, locus YOR316C, strain cot1, active compounds read low 1.02 | S. cerevisiae deletion strains, locus YPL051W, strain arl3, active compounds read low 1 | S. cerevisiae deletion strains, locus YPL055C, strain LGE1, active compounds read low 1.03 | S. cerevisiae deletion strains, locus YPL078C, strain atp4, active compounds read low 1.01 | S. cerevisiae deletion strains, locus YPL106C, strain sse1, active compounds read low 0.997 | S. cerevisiae deletion strains, locus YPL240C, strain hsp82, active compounds read low 0.998 | S. cerevisiae deletion strains, locus YPR119W, strain clb2, active compounds read low 1.02 | S. cerevisiae deletion strains, locus YPR141C, strain kar3, active compounds read low 1.02 | S. cerevisiae deletion strains, locus YPR163C, strain tif3, active compounds read low 1.02 | S. cerevisiae deletion strains, locus YPR167C, strain met16, active compounds read low 1.02 | S. cerevisiae deletion strains, strain wtn01, active compounds read low 1.02 | S. cerevisiae strains, strain wild type, active compounds read low 1.01
